The record followed here is PubChem BioAssay (NCATS).

Inconclusive results are not listed. Activity calls are given as the source filed them. Unless noted, the call rests on the fitted dose curve; in most records, active means well fitted curve in the direction sought with a large enough effect; inconclusive means small, poorly fitted or top-dose-only effect, or another doubt; inactive means no such curve, though single readings can be large; an effect the other way counts as inactive or inconclusive.

A short description of assay [1]: qHTS assay to identify inhibitors of the type 1 interferon - major histocompatibility complex class I in skeletal muscle: Counter screen cell viability and HiBit confirmation (AID 1347412). Further: potency means the concentration at half of the fitted maximal effect. On activity change, negative = inhibition: on the % scale 0 is the no-effect control and ±100 the full control effect. On all read-outs here: nearly all actives have a fitted effect of over 60% in size. The conditions noted are these: iHSKM muscle cells + IFN-b, HiBiT or CellTiter-Glo, 24 h; for activity change, negative = inhibition: at 45.9 µM (top of the series). In a few lines:
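Duplicate plates, pinned identically: one read for HiBiT-tagged endogenous HLA-B luminescence, the other for ATP-content viability via CellTiter Glo. Cells were genome-engineered human myoblasts given 4 ng/ml IFN-b; compounds 12-pt, 1:3 from 46 uM final; 24 hr exposure.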

Assay [2] is described as follows: P-glycoprotein substrates identified in KB-3-1 adenocarcinoma cell line, qHTS therapeutic library screen (AID 1346986).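 Further: potency means the concentration at half of the fitted maximal effect; potency is for cytotoxicity meaning loss of cell viability; nearly all actives have a fitted effect of over 60% in size.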 Particulars: KB-3-1 parental cells viability, CellTiter-Glo, 72 h; series mostly up to 44.5 µM. In a few lines: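 Viability read by CellTiter-Glo after 72 h compound exposure in dose-response of KB-3-1 and KB-8-5-11 (P-gp-high) cells. Hits needed AC50 < 10 uM, >50% maximum response and curve class -1.1 to -2.4. Cherry-picks retested ± tariquidar, including pcDNA/MDR-19 HEK-293 pair.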

Assay [3] in a line: Confirmatory screen GU Rhodamine qHTS for Zika virus inhibitors qHTS (AID 1347157). Further: potency means the concentration at half of the fitted maximal effect; nearly all actives have a fitted effect of over 70% in size. Particulars: purified enzyme assay, Rhodamine110 substrate fluorescence, 15 min; series mostly up to 114 µM. In a few lines: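 A qHTS format was used, with compound concentrations ranging up to 114 microM. Each compound was preincubated with 25 nM NS2B-NS3 protease, and the substrate was then added at 1.5 microM. Curves were fitted with a 4-parameter Hill model.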

Assay [4] in a line: HepG2 cells viability qHTS for Zika virus inhibitors (AID 1347168). Further: on the % scale 0 is the no-effect control and ±100 the full control effect. The conditions noted are these: Zika counter-screen; series mostly up to 45.9 µM. In outline:
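Luminescent ATP readout (CellTiter Glo) after 30 min at 37 degrees C gives viability; cells in DMEM + 4% FBS were treated 24 to 48 hours with compound, following overnight attachment.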

Assay [5] is described as follows: Drug repurposing screens with cells derived from glioblastoma tumor samples (AID 1345199). Further: on the % scale 0 is the no-effect control and ±100 the full control effect; nearly all actives have a fitted effect of over 40% in size. Particulars: GBM patient neurospheres viability, ATP luminescence, 48 h. In a few lines:
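Primary testing used CD133+ neurospheres from four GBM patients, seven concentrations, 48 h exposure and ATP-based viability; confirmation added three slower-growing patient lines.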

For assay [6], the system named is Zika virus NS2B-NS3 protease (unlinked complex). The assay is described as follows: Primary screen GU Rhodamine qHTS for Zika virus inhibitors: Unlinked NS2B-NS3 protease assay (AID 1347159). Further: on the % scale 0 is the no-effect control and ±100 the full control effect; nearly all actives have a fitted effect of over 60% in size. The conditions noted are these: Recombinant ZIKV NS2B-NS3 protease, Rhodamine110 substrate fluorescence; series mostly up to 107 µM. In outline:
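Buffer 10 mM Tris-HCl pH 8.0, 0.01% Tween 20. Unlinked protease 25 nM; compound preincubation 15 min, RT, protected from light. Substrate Rhod110, 1.5 microM; ~15% conversion in 15 min.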

In assay [7] the target is Cytochrome P450 2C9 (Homo sapiens) (UniProt P11712). The assay is described as follows: Cytochrome P450 family 2 subfamily C member 9 (CYP2C9) small molecule antagonists: luciferase biochemical (cell-free) qHTS assay (AID 1645842; active means well fitted curve in the direction sought with a large enough effect in the repeat runs; an effect the other way counts as inactive or inconclusive; further: potency means the concentration at half of the fitted maximal effect; nearly all actives have a fitted effect of over 55% in size). The conditions noted are these: P450-Glo CYP2C9 enzyme assay, luciferin luminescence; series mostly up to 57.4 µM. In a few lines: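 P450-Glo CYP2C9 system: proluciferin substrate with enzyme in mix containing 0.4% BSA, 10 min at room temperature, then NADPH regeneration solution added and incubated 1 h at 37C. Detection reagent stopped reaction; luminescence read after 20 min as RLU.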
Sequence of Cytochrome P450 2C9 (Homo sapiens) (P11712 whole entry, looked up): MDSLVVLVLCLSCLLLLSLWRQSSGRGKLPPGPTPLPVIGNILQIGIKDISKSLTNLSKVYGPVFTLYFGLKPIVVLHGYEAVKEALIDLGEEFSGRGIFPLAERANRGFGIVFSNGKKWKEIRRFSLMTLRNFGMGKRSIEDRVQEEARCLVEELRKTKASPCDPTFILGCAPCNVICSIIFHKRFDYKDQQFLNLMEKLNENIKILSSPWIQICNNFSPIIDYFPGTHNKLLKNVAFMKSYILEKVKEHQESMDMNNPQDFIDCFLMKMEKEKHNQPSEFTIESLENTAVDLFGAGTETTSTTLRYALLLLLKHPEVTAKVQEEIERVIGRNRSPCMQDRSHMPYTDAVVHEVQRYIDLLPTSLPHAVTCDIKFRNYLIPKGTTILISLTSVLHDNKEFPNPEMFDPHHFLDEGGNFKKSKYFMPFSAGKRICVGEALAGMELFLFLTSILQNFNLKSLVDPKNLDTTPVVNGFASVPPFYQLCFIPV

Another assay concerns PA-1. The assay is described as follows: Primary qHTS to identify gynecologic anti-cancer compounds using libraries of approved drugs and bioactive compounds (AID 1345084). Further: nearly all actives have a fitted effect of over 55% in size. Further: potency means the concentration at half of the fitted maximal effect. Particulars: Gynecologic cancer cell panel viability, ATPlite luminescence, 48 h; series mostly up to 57.5 µM. In outline:
(§1)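 Cell viability after 48 h drug treatment, ATPlite luminescence readout; five doses.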

Assay [8] can be described thus: P-glycoprotein substrates identified in KB-8-5-11 adenocarcinoma cell line, qHTS therapeutic library screen (AID 1346987). Further: nearly all actives have a fitted effect of over 65% in size. Further: potency means the concentration at half of the fitted maximal effect. Particulars: KB-8-5-11 (P-gp overexpressing) viability, CellTiter-Glo, 72 h; series mostly up to 44.5 µM. In a few lines:
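Luminescence from CellTiter-Glo, read 5 min after addition, quantified survival of KB-8-5-11 (P-gp-overexpressing) cells exposed to compounds for 72 h. AC50 was derived from concentration-response curves.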

In assay [9] the target is Cytochrome P450 2D6 (Homo sapiens) (UniProt P10635). The assay can be described thus: Cytochrome P450 family 2 subfamily D member 6 (CYP2D6) small molecule antagonists: luciferase biochemical (cell-free) qHTS assay (AID 1645840; active means well fitted curve in the direction sought with a large enough effect in the repeat runs; an effect the other way counts as inactive or inconclusive; further: nearly all actives have a fitted effect of over 55% in size; further: potency means the concentration at half of the fitted maximal effect; on activity change, negative = inhibition: on the % scale 0 is the no-effect control and ±100 the full control effect). Particulars: P450-Glo CYP2D6 enzyme, luciferin luminescence, 1 h; series mostly up to 57.4 µM. In outline: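 P450-Glo CYP2D6 system: proluciferin substrate converted by enzyme to luciferin, read by luminescence proportional to activity. Enzyme-substrate mix with compound 10 min at room temperature, then NADPH regeneration 1 h before detection reagent.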
Sequence of Cytochrome P450 2D6 (Homo sapiens) (P10635 whole entry, looked up): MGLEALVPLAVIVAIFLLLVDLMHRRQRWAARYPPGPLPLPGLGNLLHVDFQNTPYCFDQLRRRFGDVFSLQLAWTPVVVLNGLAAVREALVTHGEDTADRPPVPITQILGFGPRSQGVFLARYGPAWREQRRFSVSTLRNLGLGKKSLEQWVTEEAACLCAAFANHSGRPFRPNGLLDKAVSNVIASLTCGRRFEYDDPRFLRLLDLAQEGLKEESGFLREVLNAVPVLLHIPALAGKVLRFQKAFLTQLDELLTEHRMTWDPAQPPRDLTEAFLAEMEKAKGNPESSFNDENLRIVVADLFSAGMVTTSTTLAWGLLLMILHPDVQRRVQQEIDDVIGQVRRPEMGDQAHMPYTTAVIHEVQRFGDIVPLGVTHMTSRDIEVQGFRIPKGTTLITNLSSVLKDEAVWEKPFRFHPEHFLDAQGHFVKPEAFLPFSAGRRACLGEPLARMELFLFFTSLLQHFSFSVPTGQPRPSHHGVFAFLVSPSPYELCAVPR

The test system of another assay is SKOV3. The assay is described as follows: Primary qHTS to identify gynecologic anti-cancer compounds using libraries of approved drugs and bioactive compounds (AID 1345084). Further: nearly all actives have a fitted effect of over 55% in size. Further: potency means the concentration at half of the fitted maximal effect. The conditions noted are these: Gynecologic cancer cell panel viability, ATPlite luminescence, 48 h; series mostly up to 57.5 µM. In a few lines: as §1
A short description of assay [10]: qHTS to identify inhibitors of the type 1 interferon - major histocompatibility complex class I in skeletal muscle: primary screen against the NCATS Mechanism Interrogation Plate v5.0 (MIPE) Libary (AID 1347411).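 Further: plate controls were vehicle for no effect and reference inhibitor for full effect; nearly all actives have a fitted effect of over 65% in size.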 Particulars: iHSKM cells + IFN-b, HiBiT-tagged MHC-I luminescence, 24 h; series mostly up to 45.8 µM. In a few lines: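 Seed engineered human myoblasts (HLA-B HiBit) in medium without dexamethasone containing 4 ng/ml IFN-beta; after 1 hr add compound titrations (top 46 uM final). Incubate 24 hrs at 37 C, lyse 10 min with HiBiT reagent, read luminescence.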

Assay [11] can be described thus: qHTS drug screen for cell cycle checkpoint inhibitors in PARPi-resistant BRCA-mutant ovarian cancer cell lines. (AID 1963452; calls by dose curve). The conditions noted are these: PEO1/OlaR viability, CellTiter-Glo luminescence, 96 h, stronger effect = lower value. In a few lines: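 PEO1, PEO4 and PEO1/OlaR ovarian cancer cells, 600 per well, exposed 96 h at 37C to a dilution series. Viability read by CellTiter-Glo luminescence, normalized to DMSO and empty wells; activity summarized as Z-AUC.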

Assay [12] has as its target Catechol O-methyltransferase (Homo sapiens) (UniProt P21964). The assay can be described thus: Confirmatory Screen for Target Class Profiling of Small Molecule Inhibitors of Methyltransferases (AID 1745852; calls by dose curve; on activity change, negative = inhibition: on the % scale 0 is the no-effect control and ±100 the full control effect). The conditions noted are these: MTase-Glo luminescence, SAH detection, recombinant enzyme; measured here: COMT max response; stronger effect = lower value.
The target in assay [13] is Guanidinoacetate N-methyltransferase (Homo sapiens) (UniProt Q14353). Described as above. The conditions noted are these: MTase-Glo luminescence, SAH detection, recombinant enzyme; activity change, negative = inhibition: at 57.3 µM (top of the series) unless noted; series mostly up to 57.3 µM.
Assay [14] concerns the target Nicotinamide N-methyltransferase (Homo sapiens) (UniProt P40261). Described as above. The conditions noted are these: MTase-Glo luminescence, SAH detection, recombinant enzyme; measured here: NNMT max response; stronger effect = lower value.
The target of assay [15] is Phenylethanolamine N-methyltransferase (Homo sapiens) (UniProt P11086). The assay is described as above. The conditions noted are these: MTase-Glo luminescence, SAH detection, recombinant enzyme; measured here: PNMT max response; stronger effect = lower value.
Sequence of Phenylethanolamine N-methyltransferase (Homo sapiens) (P11086 whole entry, looked up): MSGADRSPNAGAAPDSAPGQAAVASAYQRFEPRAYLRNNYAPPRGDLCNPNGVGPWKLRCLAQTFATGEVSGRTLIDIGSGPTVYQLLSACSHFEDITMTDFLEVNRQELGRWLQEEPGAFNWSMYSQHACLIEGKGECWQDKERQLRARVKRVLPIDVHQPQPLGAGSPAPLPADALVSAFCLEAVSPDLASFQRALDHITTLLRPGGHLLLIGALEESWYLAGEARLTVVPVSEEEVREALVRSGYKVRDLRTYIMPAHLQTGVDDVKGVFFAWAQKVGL
Where [16] appears, read: measured here: PEO1 parental Z-AUC.

Sequence of Catechol O-methyltransferase (Homo sapiens) (P21964 whole entry, looked up): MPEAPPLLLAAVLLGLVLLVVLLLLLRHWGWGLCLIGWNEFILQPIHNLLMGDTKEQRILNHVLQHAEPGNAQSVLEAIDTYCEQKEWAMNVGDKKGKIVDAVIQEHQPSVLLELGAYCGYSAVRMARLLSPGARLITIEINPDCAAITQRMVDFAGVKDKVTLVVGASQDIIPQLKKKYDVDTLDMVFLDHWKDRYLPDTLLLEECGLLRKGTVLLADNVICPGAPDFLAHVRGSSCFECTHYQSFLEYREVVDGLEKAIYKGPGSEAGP
Sequence of Nicotinamide N-methyltransferase (Homo sapiens) (P40261 whole entry, looked up): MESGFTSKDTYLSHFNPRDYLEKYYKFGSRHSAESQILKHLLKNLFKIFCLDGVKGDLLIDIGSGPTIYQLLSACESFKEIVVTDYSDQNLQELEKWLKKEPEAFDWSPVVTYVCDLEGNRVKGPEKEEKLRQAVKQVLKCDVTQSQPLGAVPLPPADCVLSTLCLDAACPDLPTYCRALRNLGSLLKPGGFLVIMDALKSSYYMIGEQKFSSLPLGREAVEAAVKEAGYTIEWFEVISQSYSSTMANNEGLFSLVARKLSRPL

In the case of `Oc1ccc(Nc2nc(-c3ccc(Cl)cc3)cs2)cc1`, the activity change, negative = inhibition in assay [1] (Viability) is 7.19% (inactive).

Turning to `C=CC(=O)Nc1cc(Nc2nccc(-c3cn(C)c4ccccc34)n2)c(OC)cc1N(C)CCN(C)C`, the Potency in [2] is 10.3 µM (active); in assay [1] (HiBiT) it was 24.9 µM (active).

On to `CC1CCN(C(c2ccc(F)cc2)c2ccc(C(C)C(=O)O)cc2-c2ccc(C(F)(F)F)cc2)CC1` (stereo unspecified), for which the Potency in [3] is 3.93 µM (active). For the same molecule, the Potency entry in assay [4] is “inactive”.

With `O=c1c(-n2ccnn2)c[nH]n1-c1cc(N2CCOCC2)ncn1`, in assay [1] (Viability), the activity change, negative = inhibition is -14.1% (inactive).

As to `COc1cc(N2CCN(C(C)=O)CC2)ccc1Nc1ncc(Cl)c(Nc2ccc(N3CCN(C(C)=O)CC3)cc2OC)n1`, the Potency in assay [2] is 14.6 µM (active).

In the case of `COCCNCc1ccc(-c2cc3nccc(Oc4ccc(NC(=S)NC(=O)Cc5ccc(F)cc5)cc4F)c3s2)nc1`, the Potency in assay [2] was 23.1 µM (active); in assay [1] (HiBiT) it was 12.5 µM (active); in assay [1] (Viability) it was 11.1 µM (active).

With `CN(Cc1ccc(C(=O)O)cc1)c1ccc(OCc2c(-c3c(Cl)cccc3Cl)noc2C2CC2)nc1C(F)(F)F`, in assay [4], the Potency entry is “inactive”.

As for `CCNC(=O)[C@@H]1CCCN1C(=O)[C@H](CCCN=C(N)N)NC(=O)[C@H](CC(C)C)NC(=O)[C@@H](CC(C)C)NC(=O)[C@H](Cc1ccc(O)cc1)NC(=O)[C@H](CO)NC(=O)[C@H](Cc1c[nH]c2ccccc12)NC(=O)[C@H](Cc1cnc[nH]1)NC(=O)[C@@H]1CCC(=O)N1`, the activity, negative = cell killing was -5.52% (inactive) in assay [5] (at 45.9 µM (top of the series), tumour line B); 4.71% (inactive) in [5] (at 45.9 µM (top of the series), tumour line D); -26.4% (inactive) in [5] (at 46 µM (top of the series), tumour line A); 1.53% (inactive) in assay [5] (at 46.1 µM (top of the series), tumour line C).

Consider `COc1ccccc1-c1c[nH]c2ncc(-c3cncc(C(=O)N(C)C)c3)cc12`, for which, in assay [6], the Potency entry is “inactive”. In addition, the Potency in [7] is 3.38 µM (active); with PA-1, 31.6 µM (active).

On to `CC1CCN(c2cc(NC(=O)c3ccccc3)ncn2)CC1`, for which the Potency in assay [8] is 16.4 µM (active); in assay [7] it was 9.52 µM (active). The Potency entry (in [6]; in assay [9]; in the assay with SKOV3) was “inactive” each time.

For the molecule `Cn1nccc1Nc1nccc(-c2ccn([C@H](CO)c3ccc(Cl)c(F)c3)c(=O)c2)n1`, the Potency result in assay [8], in assay [6] and in [10] was “inactive” in each case. For the same molecule, in assay [7], the Potency was 19 µM (active). In addition, the Z-AUC was -0.731 (inactive) in assay [11], -0.241 in assay [11] (setting [16]) and -0.296 in assay [11] (measured here: PEO4 Z-AUC).

For `C=C(C(=O)O)C1CC2=C(C)C(=O)CC2C(C)CC1O` (stereo unspecified), the Potency entry in the assay with SKOV3 is “inactive”.

Regarding `Nc1ccc(N)c([N+](=O)[O-])c1`, the Potency result in the assay with PA-1 and in the assay with SKOV3 was “inactive” throughout. For the same molecule, the activity, negative = cell killing in assay [5] (at 91.6 µM (top of the series), tumour line D) is -23.5% (inactive).

Regarding `CCC(=O)Nc1cccc(Oc2nc(Nc3ccc(N4CCN(C)CC4)cc3OC)ncc2Cl)c1`, the Potency in assay [8] is 16.4 µM (active); in assay [7], 6.74 µM (active). Also, the Potency entry in assay [6] and in [10] was “inactive” each time. Moreover, the Z-AUC in [11] is -0.15 (inactive); in assay [11] (setting [16]), 0.187; in [11] (measured here: PEO4 Z-AUC), 0.383.

In the case of `CC1(C)SC2C(NC(=O)[C@H](NC(=O)N3CCNC3=O)c3ccccc3)C(=O)N2C1C(=O)O` (stereo partly specified), the Potency entry with PA-1 was “inactive”.

`COc1ccc(-c2nc(-c3cc(C(F)(F)F)cc(C(F)(F)F)c3)n(Cc3ccc(C(N)=O)cc3)c2-c2ccc(OC)cc2)cc1`: in assay [7], the Potency is 5.35 µM (active). The activity in assay [12] is 0.0984%; in [14] it was -7.68%; in assay [15], -1.33%. In addition, in assay [13], the activity change, negative = inhibition was -0.694%. Besides, the Potency result with PA-1 and with SKOV3 was “inactive” each time.

As for `CC(C)n1cnc2c(Nc3cccc(Cl)c3)nc(NCCO)nc21`, the Potency in [8] is 14.6 µM (active); in [9], 16.9 µM (active); in [7] it was 9.52 µM (active). Besides, in the assay with PA-1, the Potency entry was “inactive”.

In the case of `CN(C)CC(=O)Nc1ccc2[nH]c(=O)c3ccccc3c2c1`, the Potency result (in assay [9]; with SKOV3) was “inactive” throughout. In addition, the Potency in assay [7] is 13.5 µM (active).
